HP1b binding inh = blocks HP1-beta chromodomain binding to methylated histone tails; P83916; AlphaScreen HP1-beta / biotin-H3K9me3 peptide binding; Potency, µM (titrated, usually from 114 µM), inactives show top-dose activity change, negative = inhibition, most hits filed as inhibitors; 390,000 tested, 0.56% active; AID 540317; further: potency means the concentration at half of the fitted maximal effect; nearly all actives have a fitted effect of over 70% in size
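Compound inhibition of the preformed complex between 50 nM HP1-beta and 50 nM biotinylated H3K9me3 peptide was read by AlphaScreen. Buffer was PBS pH 7.4 with 0.01% Tween-20. Incubations ran 30 min at room temperature, with 10 ug/mL donor/acceptor beads.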
PLK1 PBD block = blocks phosphopeptide binding to human PLK1 polo-box domain. Plk1 PBD binding of FITC phosphopeptide, fluorescence polarization. Potency, µM, for the others: max response, negative = inhibition, most hits filed as inhibitors. 360,000 tested, 2.8% active; further: potency means the concentration at half of the fitted maximal effect; series mostly up to about 57 µM; on the % scale 0 is the no-effect control and ±100 the full control effect; nearly all actives have a fitted effect of over 65% in size
BAZ2B block = inhibitors of human BAZ2B bromodomain; 360,000 tested, 4.4% active; Q9UIF8; AID 504333; Potency, µM (highest dose often 114 µM), for inactives: top-dose activity change, negative = inhibition, hits mostly inhibitors; AlphaScreen BAZ2B-H3K14Ac peptide displacement; further: potency means the concentration at half of the fitted maximal effect; on the % scale 0 is the no-effect control and ±100 the full control effect; nearly all actives have a fitted effect of over 60% in size
Target sequence (Q9UIF8 whole entry, looked up): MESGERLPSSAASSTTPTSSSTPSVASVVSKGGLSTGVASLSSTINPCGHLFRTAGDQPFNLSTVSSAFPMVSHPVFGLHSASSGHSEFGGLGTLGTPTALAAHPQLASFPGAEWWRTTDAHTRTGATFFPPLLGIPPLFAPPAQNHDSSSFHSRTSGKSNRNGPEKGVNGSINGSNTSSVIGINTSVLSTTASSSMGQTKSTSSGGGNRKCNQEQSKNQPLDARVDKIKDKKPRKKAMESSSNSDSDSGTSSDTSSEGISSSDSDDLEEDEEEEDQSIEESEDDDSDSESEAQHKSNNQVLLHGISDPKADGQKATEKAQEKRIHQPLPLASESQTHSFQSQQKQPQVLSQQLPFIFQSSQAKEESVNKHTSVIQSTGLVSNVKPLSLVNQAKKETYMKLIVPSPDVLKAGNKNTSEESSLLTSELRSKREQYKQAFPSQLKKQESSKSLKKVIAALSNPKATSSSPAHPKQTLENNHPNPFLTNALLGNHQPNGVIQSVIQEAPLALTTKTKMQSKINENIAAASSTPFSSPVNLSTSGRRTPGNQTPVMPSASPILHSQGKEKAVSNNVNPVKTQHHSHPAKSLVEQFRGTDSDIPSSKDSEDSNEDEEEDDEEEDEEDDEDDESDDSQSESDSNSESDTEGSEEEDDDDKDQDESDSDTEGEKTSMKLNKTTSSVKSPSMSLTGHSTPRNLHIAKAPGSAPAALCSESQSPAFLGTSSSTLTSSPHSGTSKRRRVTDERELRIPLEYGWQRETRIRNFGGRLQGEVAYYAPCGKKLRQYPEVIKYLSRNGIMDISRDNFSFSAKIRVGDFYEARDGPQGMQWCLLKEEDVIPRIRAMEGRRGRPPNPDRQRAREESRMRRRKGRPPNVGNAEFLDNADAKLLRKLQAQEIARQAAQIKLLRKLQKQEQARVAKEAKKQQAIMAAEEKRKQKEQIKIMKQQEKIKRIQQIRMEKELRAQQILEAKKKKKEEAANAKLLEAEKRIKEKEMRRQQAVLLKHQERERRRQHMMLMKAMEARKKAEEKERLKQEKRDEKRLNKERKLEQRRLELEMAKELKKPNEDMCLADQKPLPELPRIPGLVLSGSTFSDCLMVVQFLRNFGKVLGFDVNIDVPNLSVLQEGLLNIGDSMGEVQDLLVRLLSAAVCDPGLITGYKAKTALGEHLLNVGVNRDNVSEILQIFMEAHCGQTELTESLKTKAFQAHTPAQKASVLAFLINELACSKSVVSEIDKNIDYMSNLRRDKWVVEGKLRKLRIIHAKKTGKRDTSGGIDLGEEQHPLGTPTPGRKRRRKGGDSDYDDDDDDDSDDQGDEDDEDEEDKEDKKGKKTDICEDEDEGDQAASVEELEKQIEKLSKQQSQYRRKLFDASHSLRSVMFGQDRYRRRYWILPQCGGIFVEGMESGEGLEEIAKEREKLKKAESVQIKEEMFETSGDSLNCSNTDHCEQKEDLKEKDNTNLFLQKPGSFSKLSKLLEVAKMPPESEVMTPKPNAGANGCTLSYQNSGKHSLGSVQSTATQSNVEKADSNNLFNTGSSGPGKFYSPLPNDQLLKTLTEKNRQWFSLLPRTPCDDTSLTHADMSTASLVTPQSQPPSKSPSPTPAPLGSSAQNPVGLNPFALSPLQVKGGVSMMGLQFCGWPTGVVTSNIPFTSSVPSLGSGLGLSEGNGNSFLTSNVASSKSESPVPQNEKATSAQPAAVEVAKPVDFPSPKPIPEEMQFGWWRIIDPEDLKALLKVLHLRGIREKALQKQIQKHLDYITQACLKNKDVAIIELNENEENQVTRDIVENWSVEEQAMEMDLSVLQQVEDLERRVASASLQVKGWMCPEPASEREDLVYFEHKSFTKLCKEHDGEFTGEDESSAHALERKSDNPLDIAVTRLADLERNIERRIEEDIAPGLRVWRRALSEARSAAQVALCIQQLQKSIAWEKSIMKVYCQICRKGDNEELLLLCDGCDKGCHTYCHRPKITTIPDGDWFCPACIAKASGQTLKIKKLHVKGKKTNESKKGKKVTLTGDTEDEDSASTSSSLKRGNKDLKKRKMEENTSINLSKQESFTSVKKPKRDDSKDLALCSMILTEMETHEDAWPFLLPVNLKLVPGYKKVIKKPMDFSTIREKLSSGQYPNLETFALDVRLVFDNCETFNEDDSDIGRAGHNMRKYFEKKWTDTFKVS
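In this displacement format the biotinylated H3(5-23) peptide acetylated at Lys14 serves as ligand at 50 nM, with BAZ2B at 50 nM in PBS pH 7.4 containing 0.01% Tween-20. Donor and acceptor beads are 10 ug/mL final.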
PI5P4Ka inh = blocks human PI5P4K alpha kinase activity; P48426; PI5P4Kalpha enzyme, ADP-Glo luminescence, 60 min; hits give low values; max response, %; 330,000 tested, 1.2% active; AID 652105; active means max response of -50% or lower; inconclusive means between -30% and -50%; inactive means -30% or higher; further: value at the top dose of about 77 µM; on the % scale 0 is the no-effect control and ±100 the full control effect
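ADP-Glo luminescence end-point read after a 60 min room-temperature kinase reaction of PI5P4Kalpha plus substrate, initiated with ATP at 5 microM final. Buffer: 0.038 M HEPES pH 7.4, EGTA, 0.1% CHAPS, 5% DMSO.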
G9a inh = blocks human histone lysine methyltransferase G9a | Q96KQ7 | G9a H3K9 monomethylation, AlphaScreen, 2 h | Potency, µM (titrated, usually from 102 µM), inactives show at the highest dose activity, negative = inhibition, hits mostly inhibitors | 350,000 tested, 8.8% active; further: potency means the concentration at half of the fitted maximal effect; on the % scale 0 is the no-effect control and ±100 the full control effect; nearly all actives have a fitted effect of over 75% in size
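AlphaScreen read-out: biotin-H3K9 peptide (500 nM) methylation by 20 nM enzyme with 20 uM SAM, 2 h at room temperature after 15 min compound preincubation; anti-monomethyl H3K9 antibody plus donor/acceptor beads, 10 min dark.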
JMJD2A Tudor inh = blocks the human JMJD2A Tudor domain | O75164 | AlphaScreen JMJD2A-Tudor / H3K4me3 peptide binding | Potency, µM (doses to about 114 µM), inactives show at the highest dose activity change, negative = inhibition, most hits filed as inhibitors | 390,000 tested, 4.4% active | AID 504339; further: potency means the concentration at half of the fitted maximal effect; on the % scale 0 is the no-effect control and ±100 the full control effect; nearly all actives have a fitted effect of over 50% in size
Starred values were filed as active, the others as inactive; ? = inconclusive; . = not tested or not shown; [ ] = another dose, or the depositor's remark. Compounds with a hit are over-represented: about 12% of the library has one in this group of screens. Unless noted, the call rests on the fitted dose curve; in most records, active means well fitted curve in the direction sought with a large enough effect; inconclusive means small, poorly fitted or top-dose-only effect, or another doubt; inactive means no such curve, though single readings can be large; an effect the other way counts as inactive or inconclusive.

SMILES | HP1b binding inh | PLK1 PBD block | BAZ2B block | PI5P4Ka inh | G9a inh | JMJD2A Tudor inh
Cc1ccnc(NC(=O)c2ccc(OCC3CCCO3)cc2)c1 (stereo not given) | 14.9% | -2.6% | 2.8% | ? | -1.9% | -14.4%
COc1ccccc1CNCC(=O)Nc1ccc(C(F)(F)F)cc1 | 5.5% | -3.7% | 56.2µM* | 0.2 | 22.4µM* | -13.7%
COc1ccc(C(=O)CSc2nnc(CNC(=O)c3ccc(OC)c(OC)c3)n2C)cc1 | -8.5% | -1.6% | 7.2% | -20.4 | -4.3%[12.7 µM] | 44.7µM*
Cc1cc(N/N=C/c2ccc(O)cc2)nc(NS(=O)(=O)c2ccccc2)n1 | 70.8µM* | -18.2% | 79.4µM* | -54.8* | ? | 56.2µM*
C=CC[C@@H]1[C@H](O)CC[C@@]2(C)[C@H]1CC[C@@H]1[C@@H]2CC[C@]2(C)C([C@H](C)CCCC(C)C)CC[C@@H]12 (stereo not given in full) | . | . | . | . | 38.3%[59 µM] | .
O=C(CSc1nnc(-c2cccs2)n1Cc1ccco1)Nc1ccc2c(c1)OCO2 | 15.9% | -2.5% | ? | 0.0 | -40.8%[12.7 µM] | -32.3%
COC(=O)C1=C(C(=O)OC)C(C(=O)OC)N2C=CC=CC2=C1C(=O)OC (stereo not given) | . | -1.6% | . | -12.0 | . | .
CCOC(=O)N(CC)OC(=O)Nc1ccc(Cl)cc1 | -9.4% | 8.44µM* | -6.3% | . | 23.7%[12.7 µM] | -18.8%
O=C1c2ccccc2C(=O)N1c1cccc(=O)[nH]1 | . | . | . | . | . | -10.9%
COc1ccc([N+](=O)[O-])cc1C(=O)C(=O)c1ccccc1 | 18.1% | -17.7% | -6.4% | 8.8 | . | -28.5%
Cc1ccc(C(=O)NC(=S)Nc2ccc(N3CCOCC3)cc2)cc1C | ? | ? | 20µM* | -23.6 | ? | 50.1µM*
CC(=O)c1ccc(NC(=O)CCCCCn2nnc3ccccc3c2=O)cc1 | 32.8% | 2.3% | 5.6% | -7.9 | 13.1% | 12.7%
CCCCN(C)Cc1c(O)ccc2c(=O)c(-c3ccccc3OC)coc12 | 44.3% | 0.6% | -16.4% | 4.6 | 37.5% | -4.5%
COc1ccc(NC(=O)c2oc3ccc(S(=O)(=O)N4CCC5(CC4)OCCO5)cc3c2C)cc1Cl | 23.7% | . | -0.2% | . | -0.5%[59 µM] | -11.6%
COC(=O)c1ccc(CN2CCN(Cc3ccc(C(=O)OC)o3)CC2)o1 | 19.1% | -6.5% | . | -3.6 | 11.2µM* | 5.2%
COc1ccc(N2CCN(C(=O)CSc3n[nH]c(-c4ccccc4)n3)CC2)cc1 | 9.5%[57 µM] | . | -26.1% | . | 15.8µM* | -33.8%
Brc1cccc(OCCN2CCc3ccccc3C2)c1 | 81.6% | -1.8% | -3.3% | 8.2 | . | 14.4%
Nc1nc(NC(=O)c2ccc(F)cc2)ns1 | 19.3% | 29.9µM* | -7.8% | -6.0 | -33.3%[12.7 µM] | ?
O=C(CSc1ccc2nnc(-c3ccc(F)cc3)n2n1)N1CCCc2ccccc21 | -2.3% | -12.6% | 2.7% | -3.9 | 4.3% | 1.6%
COCC(=O)Nc1nc(-c2ccccc2)c(C)s1 | -4.0% | ? | 9.3% | . | 44.7µM* | -11.2%
CC(=O)Nc1cccc(-c2ccnc3c2CC(C)(C(=O)Nc2ccc(Cl)c(C(F)(F)F)c2)O3)c1 (stereo not given) | . | 3.5% | . | -1.4 | . | .
Cc1ccc(/C=C2\CCC3=C2OC(N)=C(C#N)C3c2ccc(C)cc2)cc1 (stereo not given) | 7.2% | -0.6% | -37.1% | -27.9 | ? | -34.9%
COc1ccccc1NC(=S)N(CCCN1CCOCC1)Cc1cn(C)c2ccccc12 | -7.2% | ? | ? | -3.0 | ? | ?
Cc1cc(/C=C(/C#N)c2nc3ccccc3[nH]2)c(C)n1-c1ccccc1C(=O)O | -15.4% | -8.3% | 50.1µM* | -22.8 | 31.6µM* | -35.4%
C#CCOCCOCCOCCNc1nc(N2CCN(C(=O)[C@H](Cc3cc4ccccc4[nH]3)n3cc([C@@H](N)C(C)CC)nn3)CC2)nc(N2CCN(C(=O)[C@H](Cc3cc4ccccc4[nH]3)n3cc([C@@H](N)CC(C)C)nn3)CC2)n1 (stereo not given in full) | . | . | 35.5µM* | . | ? | .
SMILES | HP1b binding inh | PLK1 PBD block | BAZ2B block | PI5P4Ka inh | G9a inh | JMJD2A Tudor inh
Cc1c(Cc2ccccc2)sc(NC(=O)C(C)(C)C)c1C(N)=O | ? | 18.9µM* | ? | -2.5 | 14.1µM* | -34.7%
CCSc1nnc(NC(=O)c2ccc3ccccc3n2)s1 | 3.9% | -11.9% | 10.6% | -20.0 | -6.6%[2.33 µM] | -17.4%
COC(=O)c1ccc(/C=N/Nc2nc(-c3ccc(C)cc3)cs2)cc1 | 32.0% | -16.5% | -4.6% | -5.8 | 79.4µM* | -10.9%
COc1cc(-c2[nH]nc3c2C(c2ccco2)C(C#N)=C(N)O3)cc(OC)c1OC (stereo not given) | -6.7% | 29.9µM* | -36.7% | -12.8 | -18.9%[59 µM] | ?
CC(C)Nc1nc(Cl)nc(NN(C)c2nc(N(C)C)nc(N(C)C)n2)n1 | 20.9% | -14.8% | -1.8% | 5.1 | -4.6%[59 µM] | -22.1%
Cc1ccc(C)c(N2CCN(c3nc4c(S(=O)(=O)c5ccccc5)nnn4c4ccc(Cl)cc34)CC2)c1 | 23.4% | . | 3.4% | . | 0.3%[59 µM] | -12.4%
CC(C)(C)c1ccc(C(=O)NNc2ccc(F)cc2F)cc1 | -1.9% | ? | -37.2% | -3.8 | 22.4µM* | 89.1µM*
COc1ccc(N2C(=O)c3ccccc3NC(=O)C2C(=O)NCCc2ccccc2F)cc1 (stereo not given) | . | 0.8% | . | -5.7 | . | .
COc1ccc2nc3oc(C(=O)Nc4cccc(C(F)(F)F)c4)cc3cc2c1 | 18.5%[57 µM] | . | 11.8% | . | 7.8%[59 µM] | -11.9%
Cn1c(=O)c2cn(Cc3ccc(Cl)cc3)cc2n(C)c1=O | 16.3% | -2.1% | -34.8% | . | 15.8µM* | -12.6%
CC1CCCN(C(=O)CN2C(=O)CSc3ccc(S(=O)(=O)N4CCOCC4)cc32)C1 (stereo not given) | 18.3% | 26.7µM* | -3.5% | 0.1 | 14.6%[59 µM] | -18.5%
Cc1cc(C)n2c(SC/C(O)=C(\C#N)c3nc4ccccc4[nH]3)nnc2n1 | 28.3% | ? | ? | -81.0* | 4.5% | ?
CCOc1ccccc1C1CC(=O)NC(C)=C1C(=O)OCc1ccc(C)cc1 (stereo not given) | 5.7% | . | -11.0% | . | -30.2%[59 µM] | -25.7%
CC(C)N1CCc2c(sc(NC(=O)c3nc4ccccc4s3)c2C(N)=O)C1 | -1.5% | -19.3% | -36.4% | -22.3 | 44.7µM* | ?

Bioassay records as filed in PubChem.
